From PubChem BioAssay
Unmarked numbers belong to inactive results. Activity calls are given as the source filed them.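 Rule for the calls: active = normalized viability below 100% at a tested concentration; inactive = the rest.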

assay: ovarian cancer cell viability with rucaparib, profiling panel, oncology-focused library, rucaparib conditional (AID 1508598); conditions: patient-derived ovarian cancer cells, CellTiter-Glo viability, 144 h; at 0.313 µM; OCI-C5x cells; without rucaparib; hits give low values

Row | Structure (SMILES) | viability
1 | CO[C@H]1C[C@@H]2CC[C@@H](C)[C@@](O)(O2)C(=O)C(=O)N2CCCC[C@H]2C(=O)O[C@H]([C@H](C)C[C@@H]2CC[C@@H](O)[C@H](OC)C2)CC(=O)[C@H](C)/C=C(\C)[C@@H](O)[C@H](OC)C(=O)[C@H](C)C[C@H](C)/C=C/C=C/C=C/1C | 97.8% (active)
2 | CC(=O)OCC(=O)[C@]1(O)[C@H](C)C[C@H]2[C@@H]3CCC4=CC(=O)C=C[C@]4(C)[C@]3(F)[C@H](O)C[C@@]21C | 113%
3 | CC[C@]1(O)C[C@@H]2CN(CCc3c([nH]c4ccccc34)[C@@](C(=O)OC)(c3cc4c(cc3OC)N(C=O)[C@H]3[C@@](O)(C(=O)OC)[C@H](OC(C)=O)[C@]5(CC)C=CCN6CC[C@@]43[C@@H]65)C2)C1 | 23.4% (active)
4 | C[C@@]12CC[C@H]3c4ccc(O)cc4C[C@@H](CCCCCCCCCS(=O)CCCC(F)(F)C(F)(F)F)[C@H]3[C@@H]1CC[C@@H]2O (stereo partly specified) | 125%
5 | CC(=O)O[C@@]1(C(C)=O)CC[C@H]2[C@@H]3C[C@H](C)C4=CC(=O)CC[C@]4(C)[C@@H]3CC[C@@]21C | 118%
6 | CC(=O)O[C@]12CO[C@@H]1C[C@H](O)[C@]1(C)C(=O)[C@H](O)C3=C(C)[C@H](OC(=O)[C@H](O)[C@@H](NC(=O)OC(C)(C)C)c4ccccc4)C[C@](O)([C@H](OC(=O)c4ccccc4)C21)C3(C)C (stereo partly specified) | 37.8% (active)
7 | CCC1=CC2CN(C1)Cc1c([nH]c3ccccc13)[C@@](C(=O)OC)(c1cc3c(cc1OC)N(C)[C@H]1[C@@](O)(C(=O)OC)[C@H](OC(C)=O)[C@]4(CC)C=CCN5CC[C@@]31[C@H]54)C2 (stereo partly specified) | 23.8% (active)
8 | CC(=O)O[C@H]1C(=O)[C@@]2(C)C([C@H](OC(=O)c3ccccc3)[C@]3(O)C[C@H](OC(=O)[C@H](O)[C@@H](NC(=O)c4ccccc4)c4ccccc4)C(C)=C1C3(C)C)[C@]1(OC(C)=O)CO[C@@H]1C[C@H]2O (stereo partly specified) | 29.8% (active)

same assay, conditions: patient-derived ovarian cancer cells, CellTiter-Glo viability, 144 h; at 0.313 µM; OCI-P5x cells; with rucaparib 20 µM; hits give low values; 100% = cells with rucaparib alone

Row | Structure (SMILES) | viability
9 | O=c1[nH]c(=O)n([C@@H]2C[C@H](O)[C@@H](CO)O2)cc1F | 104%
10 | COc1cccc2c1C(=O)c1c(O)c3c(c(O)c1C2=O)C[C@@](O)(C(C)=O)C[C@H]3O[C@H]1C[C@H](N)[C@H](O)[C@H](C)O1 | 25.9% (active)
11 | C[C@]12CC[C@H]3c4ccc(O)cc4CC[C@H]3[C@@H]1CC[C@H]2O | 100%
12 | CC1=C(/C=C/C(C)=C\C=C\C(C)=C/C(=O)O)C(C)(C)CCC1 | 93.9% (active)
13 | CC(C)CC(CC(=O)NO)C(=O)N[C@@H](Cc1ccc2ccccc2c1)C(=O)N[C@@H](C)C(=O)NCCN (stereo partly specified) | 91.3% (active)
14 | COc1cccc2c1C(=O)c1c(O)c3c(c(O)c1C2=O)C[C@@](O)(C(=O)CO)C[C@H]3O[C@H]1C[C@H](N)[C@@H](O)[C@H](C)O1 | 45.3% (active)
15 | COc1ccc(C2=N[C@H](c3ccc(Cl)cc3)[C@@H](c3ccc(Cl)cc3)N2C(=O)N2CCNC(=O)C2)c(OC(C)C)c1 | 64.3% (active)
16 | CO[C@H]1C[C@H]2CC[C@@H](C)[C@@](O)(O2)C(=O)C(=O)N2CCCC[C@H]2C(=O)O[C@H]([C@H](C)C[C@@H]2CC[C@H](OC(=O)C(C)(CO)CO)[C@H](OC)C2)CC(=O)[C@H](C)/C=C(\C)[C@@H](O)[C@@H](OC)C(=O)[C@H](C)C[C@H](C)/C=C/C=C/C=C/1C | 71.6% (active)
17 | O=C(O)c1cc(I)ccc1NC(=O)[C@H](Cc1ccccc1)NCc1ccccc1 | 95.5% (active)
18 | Nc1ncn([C@@H]2O[C@H](CO)[C@@H](O)[C@@H]2O)c(=O)n1 | 114%
19 | CO[C@H]1C[C@@H]2CC[C@@H](C)[C@@](O)(O2)C(=O)C(=O)N2CCCC[C@H]2C(=O)O[C@H]([C@H](C)C[C@@H]2CC[C@@H](O)[C@H](OC)C2)CC(=O)[C@H](C)/C=C(\C)[C@@H](O)[C@H](OC)C(=O)[C@H](C)C[C@H](C)/C=C/C=C/C=C/1C | 94.8% (active)
20 | CC(=O)OCC(=O)[C@]1(O)[C@H](C)C[C@H]2[C@@H]3CCC4=CC(=O)C=C[C@]4(C)[C@]3(F)[C@H](O)C[C@@]21C | 100%
21 | CC[C@]1(O)C[C@@H]2CN(CCc3c([nH]c4ccccc34)[C@@](C(=O)OC)(c3cc4c(cc3OC)N(C=O)[C@H]3[C@@](O)(C(=O)OC)[C@H](OC(C)=O)[C@]5(CC)C=CCN6CC[C@@]43[C@@H]65)C2)C1 | 49.8% (active)
